Growth data for eight molecules are collected here from PubChem BioAssay (NCI).

The panel holds about 83,000 compounds, 20% with a hit somewhere; the sample as a whole holds those more often.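 Percent growth is the endpoint: 0 to 100 indicates growth inhibition (40 means 60% inhibition), 0 means no net growth, and negative values indicate cell death.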 Unmarked numbers belong to inactive results. Calls of active or inactive are those of the source. The calls were made as follows: active = growth percent below 10; inactive = the rest.

Assay in all cases: NCI-60 one-dose screen, 48 h (100 = growth as untreated, 0 = no growth, -100 = all killed)
Conditions in all cases: 10 µM unless noted

Experiment [1] concerns HCT-15 colon.
Experiment [2] relates to HT29 colon.
The subject of experiment [3] is SNB-75 CNS.
For experiment [4], the system named is SNB-19 CNS.
Experiment [5] concerns U251 CNS.
In experiment [6] the test system is PC-3 prostate.
The subject of experiment [7] is SK-MEL-5 melanoma.
The subject of experiment [8] is UACC-62 melanoma.
Experiment [9] has as its system LOX IMVI melanoma.
The test system of experiment [10] is SK-MEL-28 melanoma.
Experiment [11] concerns SK-MEL-2 melanoma.
Experiment [12] deals with EKVX NSCLC.
The test system of experiment [13] is SN12C renal.
Experiment [14] concerns UO-31 renal.
In experiment [15] the test system is ACHN renal.
In experiment [16] the test system is A498 renal.
Experiment [17] concerns CCRF-CEM leukemia.
Experiment [18] has as its system MOLT-4 leukemia.
The subject of experiment [19] is TK-10 renal.
The test system of experiment [20] is CAKI-1 renal.

On to `C[C@@H]1[C@H]2[C@H](C=C3[C@@H]4CC[C@H]5Cc6nc7c(nc6C[C@]5(C)[C@H]4C[C@@H](O)[C@@]32C)C[C@@H]2CC[C@H]3C4=C[C@@H]5O[C@@]6(CC[C@](C)(CO)O6)[C@@H](C)[C@@]5(O)[C@@]4(C)[C@H](O)C[C@@H]3[C@@]2(C)C7)O[C@]12CCC(C)(C)O2`, for which the growth in experiment [1] was 11.2%; in experiment [2], -14.6% (active); in [3], -9.04% (active); in experiment [4], 25.1%; in [5], 7.53% (active); in experiment [6], -32% (active). For the same molecule, the growth was 0.934% (active) in experiment [7]; -0.259% (active) in experiment [8]; 3.2% (active) in experiment [9]; 40.8% in experiment [10]; 30.8% in [11]; 21.8% in experiment [12]. The growth in experiment [13] was 67.9%; in experiment [14] it was -6.3% (active); in experiment [15], 42.5%; in [16], -72.6% (active); in experiment [17] it was 2.79% (active); in experiment [18], -21.1% (active).

For `COc1cc(/C=C/C(=O)C(C(=O)/C=C/c2ccc(OC(=O)CCNc3nnc(C)s3)c(OC)c2)C(=O)CCNc2nnc(C)s2)ccc1OC(=O)CCNc1nnc(C)s1`, the growth in [1] is -43.2% (active); in experiment [2], -69% (active); in experiment [3] it was -13.6% (active); in experiment [4], 32.7%; in experiment [5], 11.1%; in experiment [6], -16.4% (active). Moreover, the growth in experiment [7] was -22.6% (active); in experiment [8], -67.6% (active); in [9], -68.7% (active); in [10] it was -15.6% (active); in [11], 13.2%; in experiment [12], 21.9%. In addition, the growth is -33.9% (active) in experiment [13]; 29.4% in experiment [19]; -21.4% (active) in experiment [15]; -3.62% (active) in experiment [20]; 49.7% in experiment [16]; -27.9% (active) in [18].

Consider `COc1cc(/C=C/C(=O)c2c(C)n([O-])c3ccccc3[n+]2=O)cc(OC)c1OC`, for which the growth is 30% in experiment [1]; 65.4% in [2]; 81% in experiment [3]; 50.8% in [4]; 47.7% in experiment [5]; 25.5% in experiment [6]. The growth is 21.3% in [7]; 54.7% in experiment [8]; 50.9% in [9]; 79% in experiment [10]; 36.8% in experiment [11]; 35.5% in experiment [12]. The growth in [13] was 54.6%; in experiment [19], 87.9%; in experiment [15] it was 76.6%; in [20], 26.3%; in experiment [16], 69.7%; in experiment [17], -51.2% (active). Further, the growth in [18] was -64.5% (active).

For the molecule `CCOc1cc(/C=C/C(=O)C(C(=O)/C=C/c2ccc(OC(=O)CNc3nnc(C)s3)c(OCC)c2)C(=O)CNc2nnc(C)s2)ccc1OC(=O)CNc1nnc(C)s1`, the growth in experiment [1] was -60.1% (active); in [2], -100% (active); in experiment [3], -15.8% (active); in experiment [4], 32.4%; in experiment [5], -61.4% (active); in [6] it was -27.9% (active). Besides, the growth in experiment [7] is -83.4% (active); in experiment [8] it was -88.7% (active); in [9] it was -100% (active); in experiment [10] it was -68.5% (active); in [11], 11%; in experiment [12], -13.9% (active). Also, the growth was -3.17% (active) in experiment [13]; 32.4% in [19]; -85.2% (active) in experiment [15]; -6.01% (active) in [20]; -41.7% (active) in [16]; -34.3% (active) in [18].

On to `CN(C)c1ccc(-n2nc3ccccc3n2)cc1`, for which the growth is 108% in [1]; 111% in experiment [2]; 108% in experiment [3]; 98.6% in [4]; 95.5% in experiment [5]; 101% in experiment [6]. Moreover, the growth in experiment [7] was 75.2%; in experiment [8] it was 81.1%; in [9], 93.8%; in experiment [10], 126%; in experiment [11], 102%; in experiment [12] it was 76.7%. Further, the growth in experiment [13] was 97.2%; in [19] it was 143%; in experiment [15] it was 96.1%; in experiment [20], 73.5%; in experiment [16], 96.4%; in experiment [18], 82.6%.

Take `C(#Cc1ccccc1C#Cc1ccccn1)c1ccc(OCCCCCCOc2ccc(C#Cc3ccccc3C#Cc3ccccn3)cc2)cc1`: the growth in [1] is 41.2%; in [2] it was 93%; in experiment [3] it was 92.6%; in experiment [4], 72.5%; in experiment [5], 50.3%; in [6] it was 39.6%. Also, the growth is 20.6% in [7]; 23.9% in [8]; 14.7% in experiment [9]; 81.8% in [10]; 64.2% in experiment [11]; 42.5% in experiment [12]. Also, the growth in experiment [13] is 67.8%; in experiment [19], 76.2%; in [15], 44.2%; in [20], 57.9%; in [16], 57.5%; in experiment [18], 21.6%.

On to `CCOC(=O)C(Br)=P(c1ccccc1)(c1ccccc1)c1ccccc1`, for which the growth in experiment [1] is 102%; in [2], 106%; in experiment [3] it was 118%; in [4], 114%; in experiment [5] it was 87.7%; in experiment [6] it was 99.9%. The growth in experiment [7] is 87.6%; in [8] it was 92.8%; in [9], 101%; in [10] it was 107%; in experiment [11] it was 98.8%; in [12], 103%. Besides, the growth in experiment [13] was 101%; in experiment [19] it was 117%; in [15], 104%; in experiment [20] it was 82.9%; in experiment [16] it was 109%; in experiment [17], -40.7% (active). Besides, in experiment [18], the growth was 99.6%.

Take `Nc1ncnc2c1CN(Cc1ccccc1)CC2`: the growth was 107% in experiment [1]; 104% in [2]; 89% in experiment [3]; 104% in experiment [4]; 101% in experiment [5]; 93.9% in experiment [6]. The growth in [7] is 109%; in experiment [8] it was 107%; in experiment [9], 91.4%; in experiment [10], 109%; in experiment [11], 103%; in experiment [12], 110%. The growth in experiment [14] was 76.2%; in experiment [19], 108%; in experiment [15], 103%; in experiment [20] it was 102%; in experiment [16] it was 120%; in [17], 95.5%. In addition, the growth in [18] was 102%.
